Laboratory results taken from PubChem BioAssay AID828 (The Scripps Research Institute Molecular Screening Center, 2007).
Out of some 140,000 compounds screened, about 550 (0.39%) were called active. No stated cut-off is given here; in the data, active means inhibition above about 27%; inactive means the rest. The sample as a whole holds a higher share of actives than the screen did.

target: Galanin receptor type 2 (Homo sapiens) (UniProt O43603); test: GALR2 antagonists in receptor-expressing cells, primary screen (AID 828); settings: antagonist mode, at 4 µM, hits give high values;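 further: cells stimulated with galanin 1-16 at roughly its EC80; 0% = agonist challenge control and 100% = basal control without agonist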
Sequence (O43603 whole entry, looked up): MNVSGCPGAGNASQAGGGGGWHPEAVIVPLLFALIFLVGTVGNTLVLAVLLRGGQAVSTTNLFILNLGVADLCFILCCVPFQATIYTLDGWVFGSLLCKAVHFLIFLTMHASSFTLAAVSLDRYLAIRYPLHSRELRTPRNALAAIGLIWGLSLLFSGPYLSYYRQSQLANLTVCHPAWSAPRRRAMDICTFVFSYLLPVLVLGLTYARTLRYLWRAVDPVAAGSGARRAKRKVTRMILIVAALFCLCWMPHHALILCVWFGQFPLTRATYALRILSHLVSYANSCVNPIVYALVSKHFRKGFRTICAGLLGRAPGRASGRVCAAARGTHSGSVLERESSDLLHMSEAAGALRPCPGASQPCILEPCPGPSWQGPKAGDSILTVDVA

inhibition, inactive:
CCc1cccc(C)c1NC(=O)COC(=O)Cc1ccsc1 5.66%
COc1ccc(-c2cc(C(=O)NC(Cc3c[nH]c4ccccc34)C(=O)O)c(C)o2)cc1OC (stereo unspecified) 2.65%
Nc1nc(SCC(=O)NCCN2CCOCC2)nc2sc3c(c12)CCC3 15.2%
CC(=O)c1c(C)[nH]c(C(=O)NCc2ccc(C)cc2)c1C -10.3%
Cc1cc(C)c[n+](-c2nc3ccccc3nc2[N-]S(=O)(=O)c2cccs2)c1 -5.36%
O=C(CN1CCc2ccccc21)NC(c1ccccc1)c1ccccc1 -11.2%
COc1ccc(/C=C(\C#N)C(=O)NCCCn2ccnc2)cc1 8.04%
Fc1ccc2[nH]c3c(N4CCSCC4)ncnc3c2c1 22.8%
CCOc1ccc(NC(=O)Nc2cc(C)ccc2OC)cc1 1.77%
O=C(NCCc1ccccc1)C1CCC(Cn2c(=O)c3ccccc3n(Cc3cccnc3)c2=O)CC1 (stereo unspecified) -3.73%
CSc1ccc(/C=N/NC(=O)c2cccc(Cl)c2)cc1 9.93%
O=C(NCCc1ccccc1)C1CCN(S(=O)(=O)c2ccc(Br)s2)CC1 -2.64%
CCOC(=O)Cc1csc(NC(=O)CSc2ccc(Br)cc2)n1 6.81%
Cc1cc(C)nc(SC2CCCCC2NS(=O)(=O)c2ccc(Cl)cc2)n1 (stereo unspecified) -14.2%
CN(c1ccccc1)S(=O)(=O)c1cccc(NC(=O)Cc2c(F)cccc2Cl)c1 6.13%
CCC1C=C(c2ccccc2)C=CN=C1N(CC)CC (stereo unspecified) 15%
CCCCN(CC)C(=O)c1ccc2c(c1)OCO2 -4.88%
S=c1[nH]nc(-c2cccnc2)n1/N=C/C(Cl)=C\c1ccccc1 18%
Cc1ccc(Nc2nc(CSc3nnc(-c4ccncc4)n3-c3ccccc3C)cs2)cc1 -7.55%
COc1ccccc1-c1nnc(NC(=O)c2cccc(N3C(=O)CCC3=O)c2)o1 -8.68%
C=CCNC(=O)/C(=C\c1cccc([N+](=O)[O-])c1)NC(=O)c1ccccc1 3.63%
COc1ccc(C(C(=O)NC2CCCCC2)N(C(=O)CCl)c2ccccc2Cl)cc1 (stereo unspecified) 3.18%
CSc1ccccc1-c1nnc(-c2ccc(Cl)cc2)o1 14.1%
CCCc1nc2c([nH]1)C(c1cccnc1)C(C#N)=C(N)O2 (stereo unspecified) 1.63%
Clc1ccc(-c2nnc(SCc3nc4ccccc4s3)o2)cc1 12%
COc1ccc(NS(=O)(=O)c2cc(NC(=O)/C=C/c3cc(OC)c(OC)c(OC)c3)ccc2N2CCCCC2)cc1 5.85%
CC(=O)Nc1ccc(NC(=O)C(C)OC(=O)c2ccccc2C(=O)c2ccc(Cl)c([N+](=O)[O-])c2)cc1 (stereo unspecified) 25.8%
CNC(=O)/C(C#N)=C/c1c(F)cccc1Cl 20.6%
O=[N+]([O-])c1ccc(N2CCN(S(=O)(=O)c3ccccc3)CC2)cc1N1CCc2ccccc2C1 1.38%
CCOC(=O)C1(S(=O)(=O)c2ccccc2)CCN(Cc2ccccc2)CC1 -2.88%
Cc1cccc(N2CCN(C(=O)c3ccccc3NC(=O)C3CCCCC3C(=O)O)CC2)c1 (stereo unspecified) 0.78%
CCc1ccc(C2C(C#N)=C(N)N(N(C)C)C3=C2C(=O)CCC3)s1 (stereo unspecified) -4.14%
NS(=O)(=O)c1ccc(NC(=O)COC(=O)C2(c3ccc(F)cc3)CCCC2)cc1 10.9%
CC1CCCN(S(=O)(=O)c2ccc(N(C(=O)c3cnccn3)C(C(=O)NC3CCCCC3)c3cccs3)cc2)C1 (stereo unspecified) 8.87%
CSCCC(Nc1ccc(S(=O)(=O)N2CCOCC2)cc1[N+](=O)[O-])C(=O)OCC(=O)N(C(C)C)C(C)C (stereo unspecified) 0.86%
COC(=O)c1ccccc1SC1CC(=O)N(c2cccc(C)c2)C1=O (stereo unspecified) 10.2%
CS(=O)(=O)N(CC(=O)Nc1ccc(Cl)c(Cl)c1)C1CCCCC1 -3.02%
COc1cccc(-c2ccc(C#N)c(SCC(=O)NCCc3ccc(Cl)cc3)n2)c1 6.63%
CCOC(=O)/C(=N\Nc1cc(Cl)ccc1Cl)N1CCN(C)CC1 -4.67%
c1ccc(-c2cc3c(NCC4COc5ccccc5O4)ncnc3s2)cc1 (stereo unspecified) -0.87%
COC(=O)Cc1ccc(N(Cc2ccccc2F)S(=O)(=O)c2ccc(Br)cc2)cc1 -3.96%
CCCCc1ccc(NC(=S)N2CCCC(CO)C2)cc1 (stereo unspecified) -8.34%
Fc1ccc(N2N=C(c3cccs3)CC2c2ccco2)c(F)c1 (stereo unspecified) -13.2%
O=C(COc1cccc(F)c1)Oc1ccc(C(=O)c2ccccc2)cc1 5.19%
CCC(CC)c1nnc(NC(=O)/C=C/c2ccco2)s1 8.13%
Cc1ccc(C(=O)N2CC(=O)Nc3ccccc32)o1 -5.68%
Cc1ccc(OCC(=O)OC(C)CN(C)Cc2ccccc2)cc1 (stereo unspecified) -4.66%
O=C(Nn1c(-c2ccccc2)nc2ccccc2c1=O)c1ccc([N+](=O)[O-])cc1 -0.78%
O=C(CSC(=S)N1CCOCC1)c1ccccc1 5.48%
COc1ccc(C2CC(c3cccs3)=NN2C(=O)COC(=O)c2cc3ccccc3cc2O)cc1OC (stereo unspecified) 12.7%
CC1CCc2sc(C(=O)N/N=C/C3CCCCC3)cc2C1 (stereo unspecified) -7.82%
O=C(NNC(=S)Nc1ccc(Br)cc1Cl)c1ccco1 1.63%
O=C1C2C3C=CC(C4CC34)C2C(=O)N1c1nccs1 (stereo unspecified) -7.75%
O=C(Cc1ccccc1)NNC1CC(=O)N(c2ccc(Br)cc2)C1=O (stereo unspecified) -17.6%
Cc1cc(C(=O)COc2ccccc2[N+](=O)[O-])c(C)n1-c1cccc(S(=O)(=O)N2CCOCC2)c1 -3.23%
O=C(CCc1[nH]c2ccccc2c1Sc1ccccc1)N(CCO)CCO -2.04%
COc1ccc(/C=N/Nc2ncnc3sc4c(c23)CCCC4)cc1O 0.22%
CC1(C)CC(=O)C/C(=N\NC(=O)c2cccs2)C1 9.6%
CC(Cc1cccs1)NC(=O)c1cccc(Cl)c1 (stereo unspecified) 3.36%
CC(C)(C)NC(=O)COC(=O)c1cc(Br)ccc1Cl -2.97%
Cc1cc(Oc2ccc(Cl)cc2)nc(SCC(=O)c2ccccc2)n1 -1.42%
CC(=O)COc1ccc2c(-c3ccccc3)cc(=O)oc2c1 -10.7%
Cc1cccc(-c2nc3ccccc3c(=O)n2NC(=O)Cc2ccc(Cl)cc2)c1 -8.75%
COc1cc2c(cc1OC)C(=O)NCC(C)(C)O2 1.34%
Cc1nn(-c2ccccc2)c(-n2cccc2)c1C(=O)O 8.6%
COC(=O)C(NC(=O)c1ccc(OC)cc1)(Nc1ncc(S(=O)(=O)c2ccc([N+](=O)[O-])cc2)s1)C(F)(F)F (stereo unspecified) -4.68%
CN(C)c1ccc(-n2cccc2/C=N/n2cnnc2)cc1 0.57%
CCN1CN(Cc2ccccc2)CNC1=S 3.98%
Cc1ccc(NN=C2C(=O)OC(C)(C)OC2=O)c(C)c1 4.74%
CCOC(=O)C1=C(C)NC(=S)NC1c1cccs1 (stereo unspecified) -4.54%
COc1ccc(-c2nn(C)c(=O)c3ccccc23)cc1NC(=O)COc1ccccc1 2.22%
O=C(CNC(=O)c1ccc(-c2ccccc2)cc1)OCc1ccc(Cl)cc1 9.65%
CC(=O)N/C(=C/c1ccc(OC(F)F)cc1)C(=O)O -1.23%
Cc1ccc(C(=O)NC(=S)Nc2ccc3[nH]c(=O)[nH]c3c2)cc1C -6.84%
O=C(Nc1ccc2c(c1)OCO2)c1ccc(N2C(=O)c3ccccc3C2=O)cc1 -3%
O=c1c2c(ncn1Cc1ccccc1)nc1n2CCC1 11.2%
O=C(CC1SC(=Nc2ccccc2)N(Cc2ccccn2)C1=O)Nc1cccc(Cl)c1 (stereo unspecified) -2.96%
COc1ccc(/C=C2/C(=O)OCc3cc(OC)c(OC)cc32)c(OC)c1 2.64%
CCN1CCCC1CNc1ncnc2c1[nH]c1ccc(F)cc12 (stereo unspecified) 13.1%
COC(=O)[C@H]1Cc2cnoc2C[C@]1(C)C(=O)O 13.5%
COc1ccc(NC(=O)c2nc(-n3nc(C)cc3C)ccc2Cl)cc1Cl -4.22%

inhibition, active:
CC1=C/C(=N\OS(=O)(=O)c2ccccc2)C=CC1=O 53.5%
O=C(CNC(=O)OCc1ccccc1)Oc1cc2oc(=O)cc(-c3ccccc3)c2cc1Cl 31.1%
COc1ccc(C)cc1NC(=O)c1[nH]c(C)c(C(C)=O)c1C 27.2%
Cc1ccc(F)cc1NC(=O)Cc1nn(C)c(=O)c2ccccc12 39.3%
O=C(/C=C/Sc1ncn[nH]1)c1ccc(Cl)cc1 36.3%
CC(C)OCCCNc1ncnc2c1[nH]c1ccc(F)cc12 35.1%
COCC(C)NC(=O)c1ccc(Cl)c(Cl)c1 (stereo unspecified) 27.4%
COc1ccc(/C=C/C(=O)Nc2ccc(C34CC5CC(CC(O)(C5)C3)C4)cc2)cc1OC 27.3%
CCc1ccc2c(c1)C1(NN=C(c3ccccc3)S1)C(=O)N2 (stereo unspecified) 28.2%
O=C(Nc1ccccc1)c1nnsc1S(=O)(=O)c1ccc(Cl)cc1 42.4%
